Assay [1] can be described thus: antimalarial activity against Dd2 strain (AID 2302;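 active means growth inhibition above 50% at the single 2 µM test dose, taken to imply half-maximal potency below 2 µM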;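 further: 0% = DMSO untreated growth and 100% = chloroquine plus artemisinin killed control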). To be noted: P. falciparum Dd2 in RBCs, LDH growth readout, 72 h; at 2 µM; active compounds read high.
The nature of assay [2]: human hepatoma cell viability loss – ATP luminescence, cytotoxicity control for P. falciparum antimalarial project, primary screen (AID 2303;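 active means inhibition above 50%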;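 further: 0% = DMSO wells and 100% = digitonin-killed cells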). Particulars: HepG2 viability, 24-48 h, at 10 µM, active compounds read high.
Assay [3] concerns the target L-lactate dehydrogenase (Plasmodium falciparum (isolate CDC / Honduras)) (UniProt Q27743). Description: PfLDH activity inhibition – cell lysate, 3D7 strain, counter-screen for P. falciparum growth inhibition project (AID 2304).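 Further: 0% = vehicle and 100% = reference inhibitor.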 Particulars: P. falciparum 3D7 crude extract, LDH APAD/NBT absorbance; at 2 µM; active compounds read high. (In general: Counterscreens check selectivity or assay interference.)

The nature of assay [4]: inhibition of 3D7 malaria parasite growth – strain 3D7 (AID 2306).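 Further: 0% = DMSO wells and 100% = chloroquine plus artemisinin control wells.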 To be noted: P. falciparum 3D7 erythrocytic growth, LDH absorbance, 72 h; at 2 µM; active compounds read high.
Assay [5] concerns the target Calcium-dependent protein kinase 1 (Plasmodium falciparum (isolate 3D7)) (UniProt P62344). Put plainly: PfCDPK1 kinase inhibitors, biochemical, TCAMS library (AID 1159585; cut-off not given, nearly all actives have IC50 up to about 0.98 µM;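 further: inhibitors leave more ATP so luminescence rises with inhibition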). Particulars: recombinant PfCDPK1, Kinase-Glo ATP depletion luminescence. Background: In Kinase-Glo more light means more ATP remaining.
For assay [6], the target named is Plasmodium falciparum protein kinase 6 (PK6, PF3D7_1337100) (UniProt Q8IDW1). Put plainly: PfPK6 kinase inhibitors, biochemical, TCAMS library (AID 1159586). Particulars: recombinant PfPK6, Kinase-Glo ATP depletion luminescence.
Assay [7] has as its target Protein kinase 7 (PK7), Plasmodium falciparum 3D7 (PF3D7_0213400) (UniProt Q7YTF7). Description: inhibition of Plasmodium PK7 catalytic activity – biochemical, TCAMS antimalarial set, Kinase-Glo luminescence (AID 1159587). Particulars: recombinant PfPK7, Kinase-Glo ATP depletion luminescence.
Assay [8] concerns the target Calcium-dependent protein kinase 4 (Plasmodium falciparum (isolate 3D7)) (UniProt Q8IBS5). Put plainly: PfCDPK4 kinase inhibitors, biochemical, TCAMS library (AID 1159588; cut-off not given, nearly all actives have IC50 up to about 0.91 µM). To be noted: recombinant PfCDPK4, Kinase-Glo ATP depletion luminescence.

The structures appear in SMILES notation. A number with no mark means an inactive call. For some assays here: Potency and affinity values are given separately. The source made the active and inactive calls. Unless noted, how the calls were made is not given here.

A word on the inhibition: it is the relative decrease from the control value, in per cent.

L-lactate dehydrogenase (Plasmodium falciparum (isolate CDC / Honduras)), sequence (Q27743 whole entry, looked up): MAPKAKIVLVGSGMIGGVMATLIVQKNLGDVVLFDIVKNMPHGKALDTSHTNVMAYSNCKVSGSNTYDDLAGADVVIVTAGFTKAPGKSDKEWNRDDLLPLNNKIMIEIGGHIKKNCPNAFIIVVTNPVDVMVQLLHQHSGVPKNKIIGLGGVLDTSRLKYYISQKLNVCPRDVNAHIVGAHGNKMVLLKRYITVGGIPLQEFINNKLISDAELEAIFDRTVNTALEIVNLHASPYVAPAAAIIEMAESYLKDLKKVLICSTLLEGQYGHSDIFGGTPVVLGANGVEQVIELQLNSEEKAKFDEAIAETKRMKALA
Protein kinase 7 (PK7), Plasmodium falciparum 3D7 (PF3D7_0213400), sequence (Q7YTF7 1-343): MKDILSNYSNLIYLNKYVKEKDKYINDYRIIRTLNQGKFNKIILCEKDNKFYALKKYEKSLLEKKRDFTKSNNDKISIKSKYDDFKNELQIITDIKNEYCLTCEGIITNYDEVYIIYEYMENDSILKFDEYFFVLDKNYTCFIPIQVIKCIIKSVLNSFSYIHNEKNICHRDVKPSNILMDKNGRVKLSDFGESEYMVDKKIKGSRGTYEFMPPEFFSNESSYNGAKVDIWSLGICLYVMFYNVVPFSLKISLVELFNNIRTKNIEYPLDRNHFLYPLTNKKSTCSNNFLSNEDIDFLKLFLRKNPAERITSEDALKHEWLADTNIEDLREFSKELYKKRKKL
Plasmodium falciparum protein kinase 6 (PK6, PF3D7_1337100), sequence (Q8IDW1 1-305): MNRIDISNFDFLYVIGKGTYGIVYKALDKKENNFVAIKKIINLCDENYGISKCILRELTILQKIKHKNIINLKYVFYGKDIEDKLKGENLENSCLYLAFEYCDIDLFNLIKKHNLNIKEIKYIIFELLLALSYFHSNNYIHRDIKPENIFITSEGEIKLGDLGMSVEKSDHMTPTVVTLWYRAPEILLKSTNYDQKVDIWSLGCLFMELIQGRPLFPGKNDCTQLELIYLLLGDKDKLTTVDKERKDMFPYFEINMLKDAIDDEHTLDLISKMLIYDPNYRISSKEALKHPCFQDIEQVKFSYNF
Calcium-dependent protein kinase 1 (Plasmodium falciparum (isolate 3D7)), sequence (P62344 whole entry, looked up): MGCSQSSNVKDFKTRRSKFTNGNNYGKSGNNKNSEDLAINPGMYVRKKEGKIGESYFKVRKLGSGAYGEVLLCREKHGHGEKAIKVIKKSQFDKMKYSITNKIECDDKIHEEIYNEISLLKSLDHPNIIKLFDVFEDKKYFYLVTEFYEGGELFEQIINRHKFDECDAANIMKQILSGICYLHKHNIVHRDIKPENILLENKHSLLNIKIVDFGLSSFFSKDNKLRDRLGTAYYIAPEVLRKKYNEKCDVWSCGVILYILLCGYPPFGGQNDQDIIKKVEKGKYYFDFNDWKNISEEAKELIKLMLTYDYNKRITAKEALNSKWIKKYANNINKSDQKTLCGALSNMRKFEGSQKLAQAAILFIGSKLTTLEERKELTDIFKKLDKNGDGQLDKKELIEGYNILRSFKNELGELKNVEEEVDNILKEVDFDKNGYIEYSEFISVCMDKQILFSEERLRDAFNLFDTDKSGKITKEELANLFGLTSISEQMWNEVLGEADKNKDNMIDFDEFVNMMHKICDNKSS
Calcium-dependent protein kinase 4 (Plasmodium falciparum (isolate 3D7)), sequence (Q8IBS5 whole entry, looked up): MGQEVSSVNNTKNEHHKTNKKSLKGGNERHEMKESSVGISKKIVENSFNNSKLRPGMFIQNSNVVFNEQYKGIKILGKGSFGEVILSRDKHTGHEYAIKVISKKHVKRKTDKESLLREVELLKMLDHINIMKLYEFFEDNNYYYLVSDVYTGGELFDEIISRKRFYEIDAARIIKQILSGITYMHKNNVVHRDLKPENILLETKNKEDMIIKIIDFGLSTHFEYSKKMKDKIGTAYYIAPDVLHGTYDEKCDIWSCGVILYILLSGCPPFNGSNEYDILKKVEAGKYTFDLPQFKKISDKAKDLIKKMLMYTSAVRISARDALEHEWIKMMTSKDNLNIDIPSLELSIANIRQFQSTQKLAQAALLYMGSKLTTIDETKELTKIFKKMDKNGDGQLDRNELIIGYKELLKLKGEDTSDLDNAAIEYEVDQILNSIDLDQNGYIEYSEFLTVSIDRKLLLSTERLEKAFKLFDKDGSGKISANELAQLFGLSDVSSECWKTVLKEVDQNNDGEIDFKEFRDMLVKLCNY

For the compound `Cc1nnsc1C(=O)Nc1cccc(-c2cccc(-c3nc4c(C)cccc4[nH]3)c2)c1`, the growth inhibition in assay [1] is 80% (active); in assay [4], 99% (active). Moreover, the inhibition in assay [2] was 22%; in assay [3], 4%. Moreover, the result in assay [5], in assay [6], in assay [7] and in assay [8] was inactive.
With `O=c1[nH]c2ccc3[nH]cccc3c2c1C=Nc1ccc(N2CCN(CCO)CC2)cc1`, the growth inhibition is 55% (active) in assay [1] and 86% (active) in assay [4]. Besides, the figures for the inhibition in assay [2] and in assay [3] were 34% and -6%, respectively. Moreover, the outcome in assay [5], in assay [6], in assay [7] and in assay [8] was inactive.
Consider `CCOc1cc(C(=O)NCc2cccc(C(F)(F)F)c2)ccc1-c1nc2ccc(Cl)cc2[nH]1`, for which the growth inhibition in assay [1] was 31%; in assay [4], 88% (active). Besides, the inhibition was 7% in assay [2] and -6% in assay [3]. Moreover, the outcome in assay [5], in assay [6], in assay [7] and in assay [8] was inactive.
In the case of `Fc1ccc2nc(-c3ccc(-c4ccc(CN5CCC(CCN6CCCCC6)CC5)cc4)cc3)[nH]c2c1`, the growth inhibition in assay [1] and in assay [4] was 100% (active) each time. In addition, the inhibition in assay [2] is 98% (active); in assay [3], -9%. Moreover, the outcome in assay [5], in assay [6], in assay [7] and in assay [8] was inactive.
Turning to `COc1ccc(/C=C/C(=O)Nc2ccc(-c3ccncc3)cc2)cc1CCCN(C)C`, the growth inhibition was 86% (active) in assay [1] and 102% (active) in assay [4]. Moreover, the figures for the inhibition in assay [2] and in assay [3] were 3% and 1%, respectively. Further, the result in assay [5], in assay [6], in assay [7] and in assay [8] was inactive.
For the compound `COc1ccc(-c2ccc(NC(=O)c3ccc(C#N)cc3)cc2)cc1CN1CCC(O)CC1`, the growth inhibition in assay [1] is 28%; in assay [4] it was 94% (active). Besides, the inhibition was 24% in assay [2] and 7% in assay [3]. Besides, the outcome in assay [5], in assay [6], in assay [7] and in assay [8] was inactive.
`Cn1cncc1C(=O)Nc1cccc(-c2cccc(-c3nc4ccccc4[nH]3)c2)c1`: the growth inhibition in assay [1] is 35%; in assay [4] it was 102% (active). Besides, the inhibition was 9% in assay [2] and 3% in assay [3]. Further, the outcome in assay [5], in assay [6], in assay [7] and in assay [8] was inactive.
With `COc1ccc(-c2nc(NC(=O)CSc3ccccc3)sc2C)cc1`, the growth inhibition is 31% in assay [1] and 94% (active) in assay [4]. Also, the inhibition in assay [2] is 6%; in assay [3], 2%. For the same compound, the result in assay [5], in assay [6], in assay [7] and in assay [8] was inactive.
On to `NCC1CCCN1Cc1ccc(-c2ccc(-c3nc4ccc(C(F)(F)F)cc4[nH]3)s2)cc1` (configuration not stated), for which the values for the growth inhibition in assay [1] and in assay [4] were 97% (active) and 102% (active), respectively. Moreover, the inhibition in assay [2] was 31%; in assay [3], -3%. Further, the result in assay [5], in assay [6], in assay [7] and in assay [8] was inactive.
Turning to `COc1ccc(N(c2nc(-c3cc(Cl)ccc3Cl)cs2)C2CCNC2)cc1` (configuration not stated), the growth inhibition in assay [1] is 9%; in assay [4] it was 95% (active). The inhibition in assay [2] was 21%; in assay [3], 3%. Further, the outcome in assay [5], in assay [6], in assay [7] and in assay [8] was inactive.
For the compound `Cc1cccc2[nH]c(-c3ccc(-c4ccc(CNCC5CCCO5)cc4)cc3)nc12` (configuration not stated), the growth inhibition in assay [1] was 81% (active); in assay [4] it was 101% (active). For the same compound, the inhibition in assay [2] was 36%; in assay [3], -4%. Also, the outcome in assay [5], in assay [6], in assay [7] and in assay [8] was inactive.
In the case of `C[C@H](Cc1ccc(OCCCOc2ccc(C[C@@H](C)NC[C@H](O)c3cccc(Cl)c3)cc2)cc1)NC[C@H](O)c1cccc(Cl)c1`, the growth inhibition is 92% (active) in assay [1] and 99% (active) in assay [4]. Besides, the inhibition was 99% (active) in assay [2] and 0% in assay [3]. For the same compound, the outcome in assay [5], in assay [6], in assay [7] and in assay [8] was inactive.
As to `Cc1c(-c2ccccc2)ccc2[nH]cc(CC#N)c12`, the growth inhibition in assay [1] was 85% (active); in assay [4] it was 95% (active). Also, the inhibition in assay [2] was 2%; in assay [3] it was -2%. Further, the result in assay [5], in assay [6], in assay [7] and in assay [8] was inactive.
For `CCC1N=C(N)N=C(N)N1OCCCOc1c(Cl)cc(Cl)cc1Cl` (configuration not stated), the growth inhibition in assay [1] was 96% (active); in assay [4] it was 95% (active). The inhibition in assay [2] was 67% (active); in assay [3], 2%. The result in assay [5], in assay [6], in assay [7] and in assay [8] was inactive.
Take `Cc1cc(NCCc2ccccc2)nc(/N=C(\N)Nc2cccc(F)c2)n1`: the growth inhibition in assay [1] is -1%; in assay [4], 91% (active). The inhibition was -6% in assay [2] and -2% in assay [3]. Further, the result in assay [5], in assay [6], in assay [7] and in assay [8] was inactive.
In the case of `CCCc1cc(NC2CCN(C)CC2)nc(Nc2ccc(F)cc2)n1`, the growth inhibition is 16% in assay [1] and 95% (active) in assay [4]. Also, the inhibition is 20% in assay [2] and -7% in assay [3]. The outcome in assay [5], in assay [6], in assay [7] and in assay [8] was inactive.
Turning to `COc1ccc2ncc(F)c([C@H](O)CN3CCC(NCc4ccc5c(c4)OCCO5)CC3)c2c1`, the figures for the growth inhibition in assay [1] and in assay [4] were 99% (active) and 102% (active), respectively. Further, the inhibition in assay [2] is 1%; in assay [3] it was -5%. The outcome in assay [5], in assay [6], in assay [7] and in assay [8] was inactive.
In the case of `CC(=O)Nc1ccc(CN2CCC(NC(=O)c3ccc(-c4cccc(F)c4)s3)CC2)cc1`, the growth inhibition in assay [1] is 13%; in assay [4] it was 96% (active). In addition, the inhibition in assay [2] is 6%; in assay [3], 0%. Moreover, the outcome in assay [5], in assay [6], in assay [7] and in assay [8] was inactive.
For `Cc1ccc(Cn2c(N3CCC(C(=O)NCc4ccccn4)CC3)nc3ccccc32)cc1`, the growth inhibition is 99% (active) in assay [1] and 100% (active) in assay [4]. Further, the inhibition is -8% in assay [2] and 8% in assay [3]. Further, the outcome in assay [5], in assay [6], in assay [7] and in assay [8] was inactive.

The values are drawn from PubChem BioAssay.
